Rows were chosen to be rich in hits. Some 4.4% of all compounds tested hit in one or more screens of this group.
TIM10 inh – TIM10 yeast growth inhibition; S. cerevisiae TIM10 strain growth, BacTiter-Glo luminescence, 24 h; inhibition, % at 10 µM; 330,000 compounds, 1.4% hits;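 active means inhibition of 40% or more at the single tested concentration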;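 further: wild-type TIM10 isogenic control strain grown at permissive 25 °C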
tim23-1 inh – growth inhibitors of tim23-1 mutant yeast. inhibition, % at 20 µM. 330,000 compounds, 1.3% hits. S. cerevisiae tim23-1 growth, BacTiter-Glo luminescence, 24 h;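 active means growth inhibition of the mutant yeast at or above 50%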;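 further: temperature-sensitive mutant grown at 25 °C; plate controls were DMSO-treated mutant yeast for no effect and medium wells lacking yeast for full effect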
tim10-1 inh – tim10-1 yeast growth inhibition; S. cerevisiae tim10-1 ts strain growth, BacTiter-Glo, 24 h; AID 463190; inhibition, % at 20 µM; 330,000 compounds, 2.2% hits;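 active means inhibition of at least 40%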;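 further: mutant grown at 25 °C; 0% = DMSO wells with yeast and 100% = wells holding no yeast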
SKKanGAS inh – SKKanGAS growth inhibition; S. pyogenes SKKanGAS, kanamycin growth, BacTiter-Glo, 6 h; inhibition, % at 7.5 µM; 300,000 compounds, 1.3% hits;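 active means mean replicate score, as percent of positive control median, at least 50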;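 further: strain carries kanamycin resistance gene driven by streptokinase promoter and grows in 40 µg/ml kanamycin; loss of luminescence reflects streptokinase promoter inhibition or plain growth inhibition; 0% = median of DMSO wells and 100% = positive control at its reference dose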
PfHsp90 set2 – reduces growth (ATP signal) of yeast expressing P. falciparum Hsp90; S. cerevisiae expressing PfHsp90, BacTiter-Glo ATP, 48 h; yeast lacking PDR1 and PDR3 efflux regulators; 310,000 compounds, 0.32% hits; inhibition, % at 9.4 µM;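 active means every replicate shows inhibition above about 80%, whatever the replicate mean, limit read from the data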;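 further: 0% = DMSO neutral controls and 100% = 20 µM radicicol positive controls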
tim10-1 confirm – confirmation of tim10-1 mutant yeast growth inhibitors; 7,400 compounds, 56% hits; inhibition, % at 20 µM; AID 463213; shares compounds with tim10-1 inh; S. cerevisiae tim10-1 ts strain growth, BacTiter-Glo, 24 h;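 active means inhibition of yeast growth at or above a set limit in either of two repeat tests at 20 µM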;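 further: tim10-1 mutant grown at permissive 25 °C to find synthetic lethal compounds; 0% = DMSO yeast wells and 100% = medium wells without yeast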
* = called active by the depositor; ? = inconclusive; . = not tested or not shown.

SMILES | TIM10 inh | tim23-1 inh | tim10-1 inh | SKKanGAS inh | PfHsp90 set2 | tim10-1 confirm
O=C(O)c1ccc(Cl)c2c1C1C=CCC1C(c1ccccn1)N2 (stereo not drawn) | 0.1 | 28.0 | 42.7* | 0.0 | . | 12.1
COc1ccc(NC(=O)CSc2nc3nc(C)cc(C)n3n2)cc1 | -14.3 | 7.1 | 1.3 | 0.7 | -5.8 | .
CCc1nnc(NC(=O)CCC(=O)Nc2ccc(Cl)cc2)s1 | 9.6 | 2.8 | 6.6 | -1.1 | 1.2 | .
Cc1c(C(=N)C(C#N)C#N)c(=N)oc2c1ccc1ccccc12 | 35.2 | 20.5 | 41.3* | 13.7 | 0.9 | 29.1
C/C(=N\NC(=O)Cc1ccccc1)c1ccc(Br)s1 | -0.9 | 3.0 | 5.4 | -4.9 | 10.2 | .
CCC1CCCCN1S(=O)(=O)c1ccc(NC(=O)C2CC(=O)N(C(C)(C)C)C2)cc1 (stereo not drawn) | . | . | . | . | -21.6 | .
CC(Sc1nc(NCc2ccccc2)nc(N(C)C)n1)C(=O)Nc1ccccc1 (stereo not drawn) | 29.7 | 36.1 | 34.4 | 9.0 | -18.9 | .
CCOC(=O)N1CCN(c2nnc(-c3ccccc3)c3ccccc23)CC1 | 4.4 | 33.2 | 28.6 | 1.5 | -17.4 | .
CN(C)c1nc(OCCNC(=O)COc2ccc(Cl)cc2Cl)nc(N(C)C)n1 | 14.0 | 16.6 | 43.8* | -10.7 | . | 15.4
COc1cccc(CNc2nc3nc(C)c(Cl)c(C)n3n2)c1 | -3.2 | 47.7 | 48.0* | -4.2 | 12.6 | 29.1*
O=C(NCCc1ccc(Cl)cc1)c1ccc(S(=O)(=O)N2CCCC2)cc1 | 33.0 | 23.9 | 47.8* | -10.9 | 1.8 | 44.9*
O=C(CSc1nnc(-c2ccc(Cl)cc2)o1)N1CCOCC1 | -4.1 | 11.8 | 18.9 | 9.5 | 7.5 | .
CC(=O)c1c(C)[nH]c(C(=O)Nc2nc(-c3ccc(-c4ccccc4)cc3)cs2)c1C | 15.2 | 21.4 | 45.4* | 52.0* | 8.3 | 26.6
COc1ccc(C(=O)Nc2cc(OC)cc(OC)c2)cc1 | 18.1 | 32.5 | 17.2 | 4.2 | -4.2 | .
Cc1ccc(C(C)(C)C)c(SCC(=O)Nc2nnc(C)s2)c1 | -2.2 | -8.6 | -2.6 | 10.7 | 7.1 | .
CCN(CC(=O)NCc1ccc(F)cc1)CC(=O)Nc1cc(S(=O)(=O)N(C)C)ccc1C | 11.1 | 17.5 | 10.7 | . | 8.9 | .
CCCCc1cc(=O)oc2cc(OCC(=O)NCc3ccccn3)ccc12 | 2.3 | 22.6 | 47.7* | -1.9 | -19.4 | -2.4
CCc1noc(C)c1C(=O)N(Cc1ccccc1)c1c(N)n(CCOC)c(=O)[nH]c1=O | -1.3 | -16.9 | -24.8 | 13.7 | 1.1 | .
FC(F)(F)c1nc2ccccc2c2nc3ccccc3n12 | 11.7 | 1.4 | 41.4* | -7.1 | 3.4 | 18.7
O=C(CCc1ccccc1)N=C1SC2CS(=O)(=O)CC2N1Cc1ccccc1 (stereo not drawn) | -12.2 | -5.8 | 2.6 | 0.1 | 7.9 | .
Cc1cccc(NC(=O)CN(C)C(=O)C2CC2)c1C | -2.4 | -5.4 | -13.7 | . | -12.1 | .
Cc1ccccc1C(=O)Nc1ccccc1C(=O)NCc1ccccc1 | 24.9 | 29.6 | 42.6* | 5.3 | -13.5 | 36.0*
CC(=O)c1c(C)[nH]c(C(=O)OCC(=O)N(CC(C)C)C2CCS(=O)(=O)C2)c1C (stereo not drawn) | -1.5 | 7.8 | 5.5 | . | 7.9 | .
Cc1cc(C)c(C(=O)NC2CC(C)(C)Cc3c2cnn3-c2ccccc2)o1 (stereo not drawn) | 19.7 | 42.1 | 45.0* | 1.2 | 21.9 | 24.1
CCc1cc(C(=O)N2CCN(c3ncc(C(F)(F)F)cc3Cl)CC2)sc1C | 4.6 | 26.4 | 41.7* | ? | 1.3 | 35.4*
SMILES | TIM10 inh | tim23-1 inh | tim10-1 inh | SKKanGAS inh | PfHsp90 set2 | tim10-1 confirm
CCN(CC(=O)NC1CCS(=O)(=O)C1)Cc1nc2c(Br)cc(Br)cc2c(=O)[nH]1 (stereo not drawn) | -9.1 | 12.5 | 1.2 | 6.5 | -17.5 | .
Cc1ccc(S(=O)(=O)c2nc(S(C)(=O)=O)sc2N2CCC(C)CC2)cc1 | 24.9 | 46.6 | 46.3* | 29.6 | -8.4 | 18.4
O=C(c1ccc2c(c1)N(Cc1ccccc1)CCS2)N1CCCCC1 | 19.1 | 36.5 | 43.2* | -9.1 | -4.7 | 26.2
COc1cc(C(=O)O[C@H]2C/C(C)=C/CC[C@]3(C)O[C@@H]3C(O)C2C(C)C)cc(OC)c1OC (stereo partly drawn) | 20.4 | 27.7 | 29.2 | 7.9 | -8.8 | .
C=CCN(Cc1ccc(Cl)s1)C(=O)c1cc(S(=O)(=O)N2CCOCC2)ccc1F | 17.1 | 36.0 | 37.6 | . | -5.1 | .
COc1ccc2c(c1)C(c1ccccc1)=NNC(c1ccco1)=N2 | 8.6 | 31.9 | 5.0 | 6.6 | 10.3 | .
CC(C)Cc1cc(C(=O)N2N=C(C(F)F)CC2(O)C(F)F)c2ccccc2n1 (stereo not drawn) | 4.1 | 17.5 | 22.4 | -7.1 | . | .
Cn1ncc(Cl)c1C(=O)N1CCN(c2ccccc2)CC1 | -2.3 | 5.4 | 3.8 | 24.5 | 15.5 | .
Cc1ccc(NC(=S)/N=C(\N)Nc2nc(C)c3cc(C)c(C)cc3n2)cc1C | 7.4 | 12.6 | 17.9 | 39.8 | -5.5 | .
O=C(Nc1nnc(C2=COCCO2)o1)c1ccc([N+](=O)[O-])cc1 | 9.9 | 21.9 | 46.1* | -3.2 | -23.6 | 34.9*
C/C(=N\NC(=S)Nc1ccc(C)cc1)c1cccc(N)c1 | 36.3 | 1.5 | 41.7* | 8.0 | -18.8 | 21.2
COc1ccc(C(=O)Nc2ccc(Cl)c(S(=O)(=O)Nc3ccccc3OC)c2)cc1 | 16.2 | 43.7 | 41.1* | 14.5 | -21.7 | 27.5
O=C(Nc1cc2nn(-c3ccccc3)nc2cc1Cl)c1ccco1 | -2.4 | -9.0 | -1.8 | -4.5 | -4.5 | .
CC(C)C[C@H](N)c1nnc(SCC(=O)Nc2ccc(Br)cc2)o1 | 16.1 | 2.3 | 43.4* | -4.2 | 1.5 | -8.7
O=C(Oc1ccc2c(c1)O/C(=C\c1ccncc1)C2=O)c1ccccc1 | 33.2 | 34.7 | 41.8* | -2.4 | -7.5 | 12.9
Cc1cc(=O)oc2cc(OCc3nnc(-c4ccccc4Br)o3)ccc12 | 25.0 | 18.0 | 43.6* | . | -30.6 | 21.2
Nc1nnc(-c2ccccc2)c(-c2ccccc2)n1 | -1.7 | 11.6 | 40.6* | -4.0 | -18.1 | 9.6
CC(C)(C)n1nnnc1C(c1ccccn1)N(Cc1ccccc1)Cc1ccc(Cl)cc1 (stereo not drawn) | 38.8 | 31.8 | 50.5* | 11.3 | 11.8 | 31.0*
C/C(=N\N(C)C)C1=C(O)c2ccccc2C1=O | 5.0 | 21.7 | 8.3 | -0.5 | -11.1 | .
Cc1cccc(C)c1NC(=O)C(C)N1CCCCC1 (stereo not drawn) | 11.6 | 0.1 | -11.7 | 2.7 | 2.3 | .
O=C(C[C@@H]1C/C=C\CC[C@H](Cc2ccc(F)cc2)C(=O)OC[C@@H](Cc2ccccc2)NC1=O)NCCO | 5.6 | 10.0 | 13.4 | . | 33.3 | .
COc1cc(C(=O)Nc2ccc3nc(N4CCOCC4)sc3c2)cc(OC)c1OC | 22.1 | 30.3 | 41.2* | . | -9.1 | 15.6
Cc1ccc(S(=O)(=O)NC(=O)c2ccc(-c3ccc(-c4ccccc4)cc3)o2)c(C)c1 | -0.5 | 10.3 | 42.7* | 25.4 | . | 33.2*

Assay outcomes as filed in PubChem BioAssay.
